FadD28 binding – inhibitors of FadD28 bisubstrate probe binding, primary screen, biochemical, fluorescence polarization, single point; inhibition, % at 12.5 µM; hit rate 0.22% among 360,000; AID 588549, 2011; in the data active = inhibition above about 8.5%, passing the limit was not always enough
Mtb hypoxia rep – PubChem AID 1159583; M. tuberculosis hypoxia-regulated fluorescent reporter, fluorescence; fluorescence inhibition, % (test concentration not listed); hit rate 0.1% among 300,000; in the data active = fluorescence inhibition mostly above about 23%, no sharp cut-off; inactive = mostly below about 17%
FBA Mtb inh – Mtb FBA enzyme inhibitors, primary screen, biochemical, fluorescence, strain H37Rv; Fructose-bisphosphate aldolase (Mycobacterium tuberculosis (strain ATCC 25618 / H37Rv)), …; purified M. tuberculosis FBA, fluorescence read-out; inhibition, % at 1 µM; hit rate 2.3% among 360,000; AID 588726, 2011; in the data active = inhibition above about 27%;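 also: 0% = vehicle and 100% = reference inhibitor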
Rv3671c inh – Rv3671c serine protease inhibitors, primary screen, biochemical, fluorescence polarization, M. tuberculosis H37Rv; P9WHR9; inhibition, % at 5.96 µM; hit rate 0.048% among 320,000; in the data active = inhibition above about 38%;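 also: extracellular domain of Rv3671c used as enzyme; 0% = enzyme with DMSO and 100% = no enzyme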
Mtb UGM inh – M. tuberculosis UGM enzyme inhibitors, primary screen, biochemical, fluorescence polarization, single point | UDP-galactopyranose mutase (Mycobacterium tuberculosis (strain ATCC 25618 / H37Rv)), … | purified UGM, fluorescence polarization probe displacement | inhibition, % at 10 µM | hit rate 0.06% among 320,000; in the data active = inhibition above about 10%, passing the limit was not always enough
Target sequence (P9WIQ1 whole entry, looked up): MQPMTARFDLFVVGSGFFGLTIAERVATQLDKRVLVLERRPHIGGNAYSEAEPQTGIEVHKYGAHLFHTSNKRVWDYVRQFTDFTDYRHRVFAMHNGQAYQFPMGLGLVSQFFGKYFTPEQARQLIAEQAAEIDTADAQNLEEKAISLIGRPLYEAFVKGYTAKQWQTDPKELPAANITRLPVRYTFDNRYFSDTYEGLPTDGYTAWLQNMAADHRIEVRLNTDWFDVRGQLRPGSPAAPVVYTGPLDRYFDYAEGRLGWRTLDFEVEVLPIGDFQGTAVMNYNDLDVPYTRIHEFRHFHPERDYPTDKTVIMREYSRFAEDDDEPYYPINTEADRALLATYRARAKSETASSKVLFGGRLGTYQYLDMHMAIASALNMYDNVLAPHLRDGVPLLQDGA
GDH-TPI counter – GDH-TPI coupling enzyme inhibitors, primary screen, artefact control for M. tuberculosis FBA inhibitor project, biochemical, absorbance, full deck. GDH-TPI coupled enzyme counterscreen, NADH absorbance. inhibition, % at 4.8 µM. hit rate 1.2% among 360,000; in the data active = inhibition above about 30%;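 also: 0% = DMSO wells and 100% = wells lacking the enzyme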
Starred values were filed as active, the others as inactive; · = no result shown; + = active, no number. The list is not random: actives were taken first. Their share in the collection is about 3.5%.

SMILES | FadD28 binding | Mtb hypoxia rep | FBA Mtb inh | Rv3671c inh | Mtb UGM inh | GDH-TPI counter
CC[C@@]12C(=O)N(c3cccc(Br)c3)C(=O)N1C(c1ccc(Br)cc1)C1C(=O)N(C(C)(C)C)C(=O)C12 (some centres not stated) | · | 3 | · | · | · | ·
COc1cc(F)c(C2=CC(=O)CC(c3ccc(F)cc3)C2)cc1F (configuration not stated) | · | 22 | · | · | · | ·
Cc1ccc(/C=N/Nc2cn[nH]c(=O)n2)o1 | -4 | · | -3 | -2 | 2 | 33*
O=C(O)c1ccc(/C=N\Nc2ccccn2)cc1 | 1 | · | -3 | 3 | 2 | 54*
Cc1oc2cc3oc(=O)c4c(c3cc2c1C)CCC4 | -3 | 6 | 1 | -2 | -1 | 0
O=C(O)c1cccc(-c2ccc(/C=N/NC(=O)C3COc4ccccc4O3)o2)c1 (configuration not stated) | -3 | · | 5 | 7 | 3 | 38*
Cc1cccc(NNC(=O)C(=O)NNc2cccc(C)c2)c1 | 0 | 4 | -2 | 2 | 0 | 2
COc1ccc(/C=N/NC(=O)c2nc(-c3ccccc3)cc(-c3ccccc3)n2)cc1 | -4 | · | 1 | -36 | -6 | 32*
CCOc1ccc(/C=C/C(=O)N(CC)CC(=O)Nc2c(F)cccc2F)cc1OC | -3 | · | 10 | · | · | 32*
CC(C)(C)CC(=O)Nc1ccc(-c2cn3cccnc3n2)cc1 | 0 | -2 | + | 8 | 0 | 15
COc1ccc(OCC(=O)N/N=C/c2ccc(N(C)C)cc2)cc1 | 0 | · | 21 | 2 | 2 | 34*
Cc1noc(C)c1NC(=O)N(C)CC1Oc2ccc(NC(=O)NC3CCCCC3)cc2C(=O)N(C(C)CO)CC1C (configuration not stated) | · | 1 | · | · | · | ·
CCc1ccccc1NC(=O)NC(C(=O)O)C(C)C (configuration not stated) | · | 12 | · | · | · | ·
CSc1ccc(/C=N/NC(=O)c2ccccc2Cl)cc1 | -1 | · | 8 | -12 | 1 | 72*
NC(Cc1nc2ccccc2s1)=NO | · | -7 | · | · | · | ·
Cn1ncc2c(ON=C(N)c3ccc(C(C)(C)C)cc3)ncnc21 | · | 20 | · | · | · | ·
CC(=NN1C(=O)c2ccccc2NC1c1ccccc1)c1ccccc1O (configuration not stated) | · | -2 | · | · | · | ·
COc1ccc(C(=O)c2ccc(N(C)C)cc2)c(OC)c1 | -1 | 2 | 0 | 3 | -2 | 31*
COc1ccc2cc(C(=O)C3CCCN(C4CCOCC4)C3)ccc2c1 (configuration not stated) | 1 | -14 | 148* | 3 | -2 | 20
CC(C)(C)c1cc(C(=O)NN=Cc2ccccc2O)n(-c2ccccc2)n1 | · | 15 | · | · | · | ·
CCn1c2ccccc2c2cc(C=NNC(=O)c3cc(O)cc(O)c3)ccc21 | · | 3 | · | · | · | ·
N#Cc1nc(-c2ccc(OCc3ccccc3)cc2)oc1NCc1ccco1 | 2 | 12 | 7 | 6 | -1 | 20
Cc1cc(=O)[nH]c(NN=Cc2ccc(F)cc2)n1 | · | 5 | · | · | · | ·
COc1cc(OC)cc(C(=O)/C=C2\Sc3ccccc3N2C)c1 | 0 | -2 | 2 | 3 | -1 | 12
COCCCNC(=O)/C(C#N)=C/c1c(N2CCN(C)CC2)nc2ccccn2c1=O | -4 | -13 | 140* | -8 | -2 | 2
SMILES | FadD28 binding | Mtb hypoxia rep | FBA Mtb inh | Rv3671c inh | Mtb UGM inh | GDH-TPI counter
CCCc1cc(=O)oc2c3c(cc(OCC(=O)N[C@@H](CSC)C(=O)O)c12)OC(C)(C)CC3 | -1 | 8 | + | · | 9 | 20
Nc1ccc2nc(-c3cccnc3)[nH]c2c1 | -2 | 7 | 4 | -1 | -1 | 21
CC(Cn1nnc([N+](=O)[O-])n1)=NNC(=O)c1ccc(O)cc1 | · | 16 | · | · | · | ·
Cc1ccc(-c2ccc(/C=N/N=C3/NC(=O)C(CC(=O)O)S3)o2)c([N+](=O)[O-])c1 (configuration not stated) | 1 | · | -4 | -59 | 2 | 36*
COc1cc(C=NNc2nc(C)cc(C)n2)ccc1OC(=O)c1ccco1 | · | -15 | · | · | · | ·
Cc1ccc(-n2c(C)cc(C=C(C#N)C#N)c2C)cc1 | 1 | · | -1 | 6 | 1 | 39*
O=C(NNc1cccc([N+](=O)[O-])c1)/C(=C\c1cccnc1)NC(=O)c1ccccc1 | 0 | 6 | 1 | 3 | 0 | 44*
COC(=O)C1=C(c2ccc3ccccc3c2)CC2CCC1N2C(=O)NCCCOC(C)C (configuration not stated) | · | 2 | · | · | · | ·
Cc1ccc(CN2C3c4ccccc4CC3OCCS2(=O)=O)cc1 (configuration not stated) | · | 16 | · | · | · | ·
O=C(/C=C/c1cccs1)c1ccc(NC(=O)c2cccc(Br)c2)cc1 | 1 | 9 | -1 | -1 | 1 | 40*
CCC(C)NC(=O)c1cc2cc3ccc(OC)cc3nc2o1 (configuration not stated) | -4 | 12 | + | -15 | 0 | 21
Cc1c(CCCl)c(Cl)n2c(nc3ccccc32)c1C#N | -5 | · | 3 | · | · | 0
O=C(NN=Cc1ccco1)c1ccc(NC(=O)c2ccccc2Cl)cc1 | · | 9 | · | · | · | ·
COc1cccc(NC(=O)Cn2c(=O)oc3cc(S(=O)(=O)N4CCCC4)ccc32)c1 | 24* | -12 | 3 | 3 | 3 | -5
CN(C)c1oc(-c2ccccc2)nc1C#N | -1 | 4 | + | 5 | 0 | 18
COc1cccc2[nH]c3c(N4CCCCC4)ncnc3c12 | -1 | 1 | 15 | 2 | 3 | 11
COc1ccc2c(c1)C[C@]1(C)c3ccccc3C(=O)N(Cc3ccccc3)C21 (some centres not stated) | · | 3 | · | · | · | ·
CCC1CCCCN1S(=O)(=O)c1ccc(C(=O)Nc2nnc(-c3cccs3)o2)cc1 (configuration not stated) | 1 | 7 | 2 | -7 | 4 | 68*
O=C(/C=C/c1ccc(Cl)cc1)NC(=S)Nc1ccccc1C(=O)O | -5 | 15 | 6 | -4 | 1 | 38*
COCCCN1C(=O)C(=O)/C(=C(/O)c2ccccc2)C1c1ccc(N(C)C)cc1 (configuration not stated) | -1 | -4 | 5 | -1 | -3 | 12
Cc1ccc(Nc2cc(C)nc3c(C)cccc23)cc1 | -1 | 8 | 1 | -2 | 5 | 32*
O=c1cc(CN2CCN(S(=O)(=O)c3ccc4c(c3)OCCO4)CC2)c2ccc(O)cc2o1 | -7 | -2 | 199* | -1 | 4 | 20
CN(C)c1ccc(C=Nc2ccc(N(C)C)cc2)cc1 | -1 | · | -1 | -13 | 0 | 32*
C=C(C)CNC(=S)N/N=C(\C)c1ccc(Cl)s1 | -3 | · | -1 | -2 | -4 | 30
O=C(N/N=C/c1cccs1)/C(=C/c1ccccc1)NC(=O)c1ccccc1 | -6 | · | 0 | 12 | 4 | 42*
O=C1CC(C(=O)Nc2ccc(Cl)cc2)S/C(=N\N=C\c2ccco2)N1 (configuration not stated) | -3 | · | -2 | -17 | 6 | 56*
O=C(NCc1ccccc1)c1sc(=S)n2c1[nH]c(=O)c1ccccc12 | 41* | 2 | -3 | -7 | 0 | -1

Screens: PubChem, several laboratories
